Test results: PubChem BioAssay (NCI)
The panel holds about 79,000 compounds, 15% with a hit somewhere; the sample as a whole holds those more often. Unmarked numbers belong to inactive results. Calls of active or inactive are those of the source. Cut-off read from the data, not from the text of the source: active = growth inhibition above about 70%; inactive = the rest.

Columns and labels:
[1] = NCI Yeast Anticancer Drug Screen. Data for the rad50 strain (AID 155);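 note: 0% = growth of vehicle-only cultures of the same strain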; conditions: S. cerevisiae rad50 strain growth inhibition; at 50.0 µM; hits give high values
Summary of the method: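 DNA repair mutant yeast, compound exposure, growth read-out; inhibition is taken relative to vehicle.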

[2] = NCI Yeast Anticancer Drug Screen. Data for the mec2-1 strain (AID 157); conditions: S. cerevisiae mec2-1 strain, at 50.0 µM, hits give high values
Summary of the method: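 mec2-1 yeast strain, carrying an alteration in DNA damage repair or cell cycle control, was exposed to compounds; growth inhibition was measured relative to vehicle-treated controls.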

[3] = NCI Yeast Anticancer Drug Screen. Data for the sgs1 mgt1 strain (AID 161);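 note: 0% = growth of cultures given vehicle only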; conditions: S. cerevisiae sgs1 mgt1 strain, at 50.0 µM, hits give high values
Summary of the method: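 Percent growth inhibition was derived by comparing compound-exposed mutant yeast with vehicle-exposed cultures. The strain carries alterations in DNA damage repair.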

[4] = NCI Yeast Anticancer Drug Screen. Data for the cln2 rad14 strain (AID 165);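 note: 0% = growth equal to vehicle treated cultures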; conditions: S. cerevisiae cln2 rad14 strain, at 50.0 µM, hits give high values
Summary of the method: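 Yeast carrying cln2 and rad14 alterations (cell cycle control and DNA damage repair) were exposed to compounds. Growth inhibition was measured against vehicle-treated controls.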

[5] = NCI Yeast Anticancer Drug Screen. Data for the bub3 strain (AID 167); conditions: S. cerevisiae bub3 mutant strain, at 50.0 µM, hits give high values
Summary of the method: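 In this screen, a yeast mutant lacking normal mitotic checkpoint function is challenged with compound. Relative growth versus vehicle gives the inhibition value.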

[6] = NCI Yeast Anticancer Drug Screen. Data for the mlh1 rad18 strain (AID 175); conditions: S. cerevisiae mlh1 rad18 strain growth inhibition; at 50.0 µM; hits give high values
Summary of the method: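 Growth inhibition of the yeast strain was measured after compound exposure and expressed relative to vehicle-treated controls. The strain carries defined defects in DNA damage repair.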

Structure (SMILES)	growth inhibition [1] [%]	growth inhibition [2]	growth inhibition [3] [%]	growth inhibition [4]	growth inhibition [5]	growth inhibition [6]
c1ccc(C2Nc3ccccc3C3OCCCC23)cc1 (configuration not stated)	2.35	-4.3%	9.8	-9.4%	-20.6%	1.7%
C=C1CC(CCCCC2CC(=C)C(=O)O2)OC1=O (configuration not stated)	1.45	-15.8%	-8.1	-104%	-12.7%	-24.6%
N#CNC1=C(C#N)C(c2ccccc2)CC(=O)N1 (configuration not stated)	4.35	25.5%	24.9	0%	-0.4%	10.2%
Cc1cccc2c1ccc1ccccc12	5.55	6%	-5.45	-9%	-9.65%	9.5%
O=[N+]([O-])c1c(O)c(O)c2ccccc2c1Nc1ccccc1	-29.9	-5.8%	-0.3	-62.4%	11.7%	-1.65%
N#C/C(=C\c1ccc2[nH]ccc2c1)C(=O)NCCCCNC(=O)/C(C#N)=C/c1ccc2[nH]ccc2c1	5.35	23.2%	10.4	-21.4%	9.65%	5.7%
Cc1ccc(NC(=O)Nc2cccc(C(F)(F)F)c2)cc1NC(=O)Nc1cccc(C(F)(F)F)c1	2.75	15%	31.9	23.7%	-6.6%	29.6%
COC(=O)C(C)CN1CCCCC1 (configuration not stated)	20.1	6.2%	22.1	-6.45%	31.9%	19.9%
C[C@H](CCC(=O)NCC(=O)O)[C@H]1CC[C@H]2[C@@H]3[C@H](O)C[C@@H]4C[C@H](O)CC[C@]4(C)[C@H]3CC[C@]12C	14.2	-13.4%	0.15	4.05%	-0.3%	6.5%
C/C(=C1/N=C(c2ccccc2)OC1=O)c1ccccc1	39.5	70% (active)	65.4	75.7% (active)	94.6% (active)	80.5% (active)
O=c1[nH]c(NCc2ccc(Cl)cc2)nc2nc[nH]c12	0.85	-3.85%	-19.5	12.2%	-8.55%	-46.4%
CC1(CO)OC(n2cnc3c(N)ncnc32)C(O)C1O (configuration not stated)	-25.8	-30.8%	-52.6	-8.25%	-14.7%	-29.2%
CC(C)C1=CC23CCC4C(C)(C(=O)O)CCCC4(C)C2CC1C1C(=O)N(c2ccccc2)C(=O)C13 (configuration not stated)	-7.45	-3.9%	1.55	0.7%	-40%	8.65%
Cc1nc2ccc(-c3ccccc3)cc2nc1C	-9.25	5.7%	-20.9	4.45%	-5.05%	3.7%
O=C(CC(=O)n1nc(-c2ccccc2)c(N=Nc2ccc([N+](=O)[O-])cc2)c1-c1ccccc1)Nc1ccc(Cl)cc1	35.6	3.1%	52	17.4%	53%	23.9%
O=C(Cc1nc2ccc(C(=O)c3ccccc3)cc2[nH]c1=O)C(=O)Nc1nc2ccccc2[nH]1	-23.1	19.3%	-4.05	-17.9%	-4.25%	9.5%
CCCCCCC(N)=O	8.1	2.1%	-4.05	-26.9%	-6.45%	9.75%
COc1cccc(C(=O)O)c1[N+](=O)[O-]	-19.1	-26.6%	-24	-46.1%	-6.05%	-1%
CNC(=S)C(N)CCCC1NC(=S)N(C)C1=O (configuration not stated)	7	6.8%	-21.9	16.7%	8.95%	0.7%

Structure (SMILES)	growth inhibition [1] [%]	growth inhibition [2]	growth inhibition [3] [%]	growth inhibition [4]	growth inhibition [5]	growth inhibition [6]
C=CCOC(=O)COC(=O)C(C)(C)OC(C)=O	-3.35	10.3%	-1.7	10.9%	12.6%	-5.9%
CCOC(=O)c1ccc(OC)cc1	-12.7	-25.4%	-8.8	2.8%	-3.55%	-17.4%
CC(C)(C)[Si](C)(C)OCC1OC(n2cc(I)c(=O)[nH]c2=O)C(O[Si](C)(C)C(C)(C)C)C1O[Si](C)(C)C(C)(C)C (configuration not stated)	-19.2	-16%	-18.2	14.8%	11.9%	-33.5%
Cc1cc(N(CCC#N)CCC#N)ccc1/C(N=Nc1ccccc1)=N\NC(=O)c1cc(Cl)ccc1O	18.8	9.8%	2.7	-3%	-17.4%	30.9%
CCOC(=O)c1nnc(-c2ccccc2)nc1Cl	-2.55	3.45%	0.15	-12.9%	3.7%	4%
CC(=O)OCC(OC(C)=O)C(OC(C)=O)C(OC(C)=O)C1OC(=O)C(OC(C)=O)C1OC(C)=O (configuration not stated)	0.5	-12%	3.8	2.25%	-0.75%	9.9%
CCCCN(CCCC)c1ccc(N=C(C#N)c2ccc(N(CCCC)CCCC)cc2)cc1	-21.4	-14.2%	14	-38.8%	-3%	19.5%
CN(C=O)c1ccc2c(c1)C(=O)c1ccccc1-2	11.7	2.1%	0.1	4.2%	-0.3%	9.55%
COC(=O)C(Cc1nc2ccc(Cl)cc2[nH]c1=O)C(=O)C(=O)Nc1cc(C)ccc1C (configuration not stated)	-19.2	4.85%	-33	-35.6%	-26.4%	14.5%
CC(C)(CO)C(Cl)C(=O)NCCC(=O)O (configuration not stated)	-6.05	-14.9%	-13	-2%	15.7%	-13.4%
CC1CCC(C(C)C)C(OC(=O)c2ccccc2O)C1 (configuration not stated)	16.1	6.9%	-11.3	33.5%	12%	35.5%
C/C(=N\NC(=S)Nc1cccc2cccc(S(=O)(=O)O)c12)c1ccccn1	3.4	-0.35%	-18.2	-5.55%	-7.4%	2.85%
CC(C)=C1C2CCC1[C@H](COS(C)(=O)=O)[C@@H]2COS(C)(=O)=O	-6.7	6.5%	4.45	16.9%	11.1%	-11.2%
S=c1nc[nH]c2c1ncn2Cc1ccccc1	5.55	4.25%	-14.3	1.3%	4.9%	2.35%
Cc1c2c(=O)oc3ccc(Cl)cc3c2nn1-c1ccccc1	-13.9	-9.4%	-11.8	-7.8%	-25.7%	-9.65%
CCCc1ccc(N=Nc2ccc(C(=O)O)cc2)cc1	-1.25	-3.4%	-2.9	-11.9%	-11.9%	0.7%
COc1ccc(NC(=O)C(=O)C2CNC(=O)NC2=O)c(OC)c1 (configuration not stated)	-9.2	-5.8%	-17.6	-6.65%	-13.1%	-17.3%
CCOC(=O)c1ccc(-n2cnc(-c3ccc([N+](=O)[O-])cc3)c2)cc1	-4.55	-7.2%	-8.8	-7.15%	-1.15%	-16.2%
